Experimental data from the supplement of paper PMC5662767.
Structures can show the parent of a compound that is named as a salt.

Tested on: Drosophila S2 cl14 SmoIP sensor cells
Assay: normalized SmoIP GFP fluorescence (untreated unstimulated = 0%, untreated Hh-stimulated = 100%); higher = more Smo activation sensor fluorescence
Settings: compound concentration: 2 uM, 24 h
[1] = stimulation: Hh conditioned medium (+Hh)
[2] = stimulation: mock conditioned medium (-Hh)
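Also: flow cytometry read-out as median GFP intensity of gated cells, compounds added 30 min before Hh-conditioned or mock medium, mock-treated cells serving as unstimulated baseline.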

SMILES | normalized SmoIP GFP fluorescence [1] [%] | normalized SmoIP GFP fluorescence [2] [%]
CC(C)(C)NS(=O)(=O)c1cncc(-c2cc(F)c3nc(N)nn3c2)c1 | 104 | -4.47
NC(=O)N1CCC(CC(=O)N2CCC(C3c4ncc(Br)cc4CCc4cc(Cl)cc(Br)c43)CC2)CC1 (stereo not drawn) | 127 | 10.1
O[C@H](CNC[C@@H](O)[C@H]1CCc2cc(F)ccc2O1)[C@@H]1CCc2cc(F)ccc2O1 [Nebivolol(Bystolic)] | 109 | 19.8
CN1CC(=O)N2[C@H](c3ccc4c(c3)OCO4)c3[nH]c4ccccc4c3C[C@@H]2C1=O [Tadalafil(Cialis)] | 94.8 | -0.265
COCC(=O)NC/C=C/c1ccc2ncnc(Nc3ccc(Oc4ccc(C)nc4)c(C)c3)c2c1 | 71.1 | 2.43
CCOc1ccc(NC(C)=O)cc1 [phenacetin] | 131 | 9.08
CCS(=O)(=O)c1cccc(-c2cc(C(=O)NC3CCN(C)CC3)c(C)c3[nH]c4ncc(C)cc4c23)c1 | 103 | -25.2
CN(C)CCC[C@@]1(c2ccc(F)cc2)OCc2cc(C#N)ccc21 [escitalopram-oxalate] | 107 | -1.12
O=C(/C=C/c1cccc(S(=O)(=O)Nc2ccccc2)c1)NO [Belinostat] | 189 | 54.6
CC(C)(C)NC[C@H](O)COc1nsnc1N1CCOCC1 [timolol-maleate] | 111 | -1.51
Cn1cc(-c2ccc3nnc(C(F)(F)c4ccc5ncccc5c4)n3n2)cn1 | 96.1 | -2.42
CC(C)(C#N)c1cc(Cn2cncn2)cc(C(C)(C)C#N)c1 [Anastrozole] | 109 | -2.96
COC(=O)C1=C(C)NC(C)=C(C(=O)OCCN2CCN(C(c3ccccc3)c3ccccc3)CC2)C1c1cccc([N+](=O)[O-])c1 (stereo not drawn) [Manidipine(Manyper)] | 118 | 3.85
CO[C@@H](C(=O)N1Cc2[nH]nc(NC(=O)c3ccc(N4CCN(C)CC4)cc3)c2C1)c1ccccc1 | 122 | 12.4
O=C1Nc2ccccc2/C1=C1/Nc2ccccc2C1=O [Indirubin] | 127 | -11.4
O=S(=O)(c1cccc2cnccc12)N1CCCNCC1 [Fasudil-HCl(HA-1077)] | 97 | -3.93
CN(C)Cc1cccc(N=C(c2ccccc2)c2c(O)[nH]c3cc(C(=O)N(C)C)ccc23)c1 | 86.4 | -3.71
COc1cc(NC(=O)c2ccccn2)ccc1Cl | 105 | -1.74
COc1cc2ncnc(Nc3ccc(O)c(Br)c3)c2cc1OC | 112 | -2.31
CC(=O)O[C@]1(C(C)=O)CC[C@H]2[C@@H]3C[C@H](C)C4=CC(=O)CC[C@]4(C)[C@H]3CC[C@@]21C [Medroxyprogesterone-acetate] | 116 | -1.83
Cc1c(Nc2ncccc2C(=O)O)cccc1C(F)(F)F [flunixin-meglumin] | 123 | -12.6
C#CCN[C@@H]1CCc2ccccc21 [rasagiline-mesylate] | 120 | -13.4
COC(=O)C1=C(C)NC(C)=C(C(=O)OC2CCCN(Cc3ccccc3)C2)C1c1cccc([N+](=O)[O-])c1 (stereo not drawn) [benidipine-hydrochloride] | 89.9 | -3.9

SMILES | normalized SmoIP GFP fluorescence [1] [%] | normalized SmoIP GFP fluorescence [2] [%]
NC(=O)[C@@H](CCC(F)(F)F)N(Cc1ccc(-c2ncon2)cc1F)S(=O)(=O)c1ccc(Cl)cc1 | 116 | 0.489
CNCC[C@@H](Oc1ccccc1C)c1ccccc1 [atomoxetine-hydrochloride] | 104 | -0.264
Cc1cccc(-c2[nH]ncc2-c2ccc3ncccc3n2)n1 [repsox] | 109 | -0.378
CO[C@H]1C[C@@H]2CC[C@@H](C)[C@@](O)(O2)C(=O)C(=O)N2CCCC[C@H]2C(=O)O[C@H]([C@H](C)C[C@@H]2CC[C@@H](OCCO)[C@H](OC)C2)CC(=O)[C@H](C)/C=C(\C)[C@@H](O)[C@@H](OC)C(=O)[C@H](C)C[C@H](C)/C=C/C=C/C=C/1C [Everolimus(RAD001)] | 32.9 | -10.1
COC[C@H](NC(=O)c1cnc(C)s1)C(=O)N[C@@H](COC)C(=O)N[C@@H](Cc1ccccc1)C(=O)[C@@]1(C)CO1 [oprozomib-onx-0912] | 81.9 | 26.7
Oc1ccc(-c2nc(-c3ccc(F)cc3)c(-c3ccncc3)[nH]2)cc1 | 99.3 | -1.34
O=C1NC(=O)/C(=C/c2cccc(C(F)(F)F)c2)S1 | 107 | -9.04
CCOc1nc2cccc(C(=O)O)c2n1Cc1ccc(-c2ccccc2-c2noc(=O)[nH]2)cc1 [azilsartan-tak-536] | 104 | -4.7
CCC(=O)N1CCN(c2ccc(-n3c(=O)ccc4cnc5ccc(-c6cnc7ccccc7c6)cc5c43)cc2C(F)(F)F)CC1 [torin-1] | 46.9 | -12.5
N#CC[C@H](C1CCCC1)n1cc(-c2ncnc3[nH]ccc23)cn1 | 112 | 1.03
CCc1c(C(=O)NCCc2ccc(N3CCCCC3)cc2)[nH]c2ccc(Cl)cc12 | 167 | -0.804
CC(=O)Nc1ccc(C(=O)Nc2ccccc2N)cc1 [ci994-tacedinaline] | 129 | -4.13
C[C@@H]1CCO[C@H]2Cn3cc(C(=O)NCc4ccc(F)cc4F)c(=O)c(O)c3C(=O)N12 | 140 | -15.3
CN1CCN(C2CCN(C(=O)Nc3cc(Oc4ccc(NC(=O)C5(C(=O)Nc6ccc(F)cc6)CC5)c(F)c4)ccn3)CC2)CC1 [golvatinib-e7050] | 125 | 12.5
CN1[C@@H]2CC[C@H]1C[C@@H](OC(=O)c1c[nH]c3ccccc13)C2 [Tropisetron-hydrochloride] | 116 | -14.9
COc1ccc(CCc2nc3cc(-c4c(C)noc4C)ccc3n2C[C@H](C)N2CCOCC2)cc1Cl | 144 | 2.75
COc1cc2nc(N3CCCN(C)CC3)nc(NC3CCN(Cc4ccccc4)CC3)c2cc1OC | 109 | 1.61
C[C@@H]1C[C@H]2[C@@H]3CCC4=CC(=O)C=C[C@]4(C)[C@@]3(F)[C@@H](O)C[C@]2(C)[C@@]1(O)C(=O)CO [Dexamethasone] | 86.8 | 5.66
NC(=O)Nc1sc(-c2ccc(F)cc2)cc1C(N)=O [tpca-1] | 106 | -3.79
COc1cc(OC)c(NC(=O)Nc2cc(C)on2)cc1Cl | 114 | -5.98
COc1cc2nc(N(C)CCCNC(=O)C3CCCO3)nc(N)c2cc1OC (stereo not drawn) [Alfuzosin-hydrochloride] | 101 | -2.42
c1ccc(CC2=NCCN2)cc1 [tolazoline-hcl] | 103 | -1.74
COc1cc2nccc(Oc3ccc(NC(=O)NC4CC4)c(Cl)c3)c2cc1C(N)=O | 99.3 | 7.92

SMILES | normalized SmoIP GFP fluorescence [1] [%] | normalized SmoIP GFP fluorescence [2] [%]
COc1cc2ncnc(Sc3nnc(C)s3)c2cc1OC [sklb1002] | 107 | -0.491
CCc1cccc(CC)c1NC(=O)N1Cc2[nH]nc(NC(=O)c3ccc(N4CCN(C)CC4)cc3)c2C1 | 121 | 3.18
N#Cc1c(O)c2c(-c3ccc(-c4ccccc4O)cc3)csc2[nH]c1=O | 139 | 6.28
OCCn1cc(-c2cnc3nnn(Cc4ccc5ncccc5c4)c3n2)cn1 | 110 | 1.03
N#Cc1c(Oc2ccc(F)c(NC(=O)Cc3cccc(C(F)(F)F)c3)c2)ccc2nc(NC(=O)C3CC3)sc12 | 126 | -0.889
O=C(c1ccc(F)cc1)N1CCC[C@H](c2nc(-c3ccc(F)cc3)no2)C1 | 156 | -7.78
CCC[C@H](NC(=O)/C(C#N)=C/c1cccc(Br)n1)c1ccccc1 | 114 | 15.7
CC(C)(C)Cn1c(N)nc2ccc(-c3[nH]c(C(C)(C)C)nc3-c3ccc(F)cc3)nc21 | 101 | 1.35
CNC(=O)c1cc(Oc2ccc(NC(=O)Nc3ccc(Cl)c(C(F)(F)F)c3)cc2)ccn1 [sorafenib] | 107 | 9.54
O=C(O)CCCN1CCC(O[C@@H](c2ccc(Cl)cc2)c2ccccn2)CC1 [bepotastine-besilate] | 103 | -2.31
Cc1cc([C@@H](C)Nc2ccccc2C(=O)O)c2nc(N3CCOCC3)cc(=O)n2c1 | 94.8 | -5.22
C[C@H](Cc1cc2c(c(C(N)=O)c1)N(CCCO)CC2)NCCOc1ccccc1OCC(F)(F)F [Silodosin(Rapaflo)] | 83.5 | -7.81
O=C1CN2Cc3c(ccc(Cl)c3Cl)N=C2N1 [anagrelide-hydrochloride] | 108 | -2.31
Cc1cc(/C=C/C#N)cc(C)c1Nc1ccnc(Nc2ccc(C#N)cc2)n1 [rilpivirine] | 110 | -0.151
Cc1cc(C)nc(NS(=O)(=O)c2ccc(NC(=S)NC(=O)COc3ccc(Br)cc3Cl)cc2)n1 | 105 | -4.81
COc1ccccc1N1CCN(CCN2C(=O)CC3(CCCC3)CC2=O)CC1 | 102 | -17.9
CC1CCc2cc(F)cc3c(=O)c(C(=O)O)cn1c23 (stereo not drawn) [flumequine] | 106 | -3.79
CN(c1ncccc1CNc1nc(Nc2ccc3c(c2)CC(=O)N3)ncc1C(F)(F)F)S(C)(=O)=O | 196 | 39.3
CN(C)c1ccc(-c2nc3ncc(Cl)c(N4CCN(CC(=O)Nc5nccs5)CC4)c3[nH]2)cc1 | 125 | 6.74
CC(=O)S[C@@H]1CC2=CC(=O)CC[C@]2(C)[C@H]2CC[C@@]3(C)[C@@H](CC[C@@]34CCC(=O)O4)[C@H]12 [spironolactone] | 102 | -4.58
COc1ccccc1Oc1c(NS(=O)(=O)c2ccc(C(C)(C)C)cc2)nc(-c2ncccn2)nc1OCCO [bosentan-hydrate] | 109 | -1.63
C[N+]1(C)CCC(=C(c2ccccc2)c2ccccc2)CC1 [diphemanil-methylsulfate] | 110 | -3.62
CCC[C@H](NC(=O)[C@@H]1[C@H]2CCC[C@H]2CN1C(=O)[C@@H](NC(=O)[C@@H](NC(=O)c1cnccn1)C1CCCCC1)C(C)(C)C)C(=O)C(=O)NC1CC1 [Telaprevir(VX-950)] | 120 | 1.03
